Compound activity from PubChem BioAssay.
An excerpt weighted towards active compounds, which were near 2% of everything screened.
DAGLB inhibitor – DAGLB lipase inhibitors, primary screen, biochemical, fluorescence, HTS. HEK293T DAGLB membrane lysate, EnzChek fluorogenic substrate. inhibition, % at 5.17 µM. Diacylglycerol lipase-beta (Homo sapiens), Q8NCG7. hit rate 0.059% among 340,000; in the data active = inhibition above about 34%
NadD inh – inhibitors of S. aureus NadD, primary screen, biochemical, colorimetric, uHTS | purified NadD enzyme, colorimetric absorbance read-out | inhibition, % at 20 µM | hit rate 0.78% among 360,000 | Nicotinate-nucleotide adenylyltransferase NadD (Staphylococcus aureus N315); in the data active = inhibition above about 26%
HGIII-sPLA2 inh – human group III sPLA2 inhibitors, primary screen, biochemical, QFRET, BODIPY PC-A2 liposome substrate; Group 3 secretory phospholipase A2 (Homo sapiens), Q9NZ20; QFRET BODIPY PC-A2 liposome hydrolysis, fluorescence; inhibition, % at 12.2 µM; hit rate 0.56% among 370,000; AID 743126, 2013;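 active = inhibition above mean plus 3 SD of compounds lying within the high and low control bounds, cut at about 19% in these data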
ARNT-TACC3 inh – disruptors of ARNT/TACC3 protein interaction, primary screen, biochemical, AlphaScreen, single concentration | Transforming acidic coiled-coil-containing protein 3 (Homo sapiens), Q9Y6A5 | AlphaScreen His-ARNT PAS-B/GST-TACC3 binding, luminescence; TACC3 fragment carries E629A point mutation | inhibition, % at 9.99 µM | hit rate 0.66% among 390,000 | AID 623870, 2012;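 active = mean inhibition of replicates at least 50% and at least half of replicates each reaching 50%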
Neddyl block – inhibitors of cullin neddylation, primary screen, biochemical, TR-FRET, uHTS, NAE and Ubc12; NEDD8-conjugating enzyme Ubc12 (Homo sapiens) + NEDD8-activating enzyme E1 regulatory …; inhibition, % at 25 µM; hit rate 0.58% among 360,000; AID 651699, 2012; in the data active = inhibition above about 36%
Target sequence (P61081 whole entry, looked up): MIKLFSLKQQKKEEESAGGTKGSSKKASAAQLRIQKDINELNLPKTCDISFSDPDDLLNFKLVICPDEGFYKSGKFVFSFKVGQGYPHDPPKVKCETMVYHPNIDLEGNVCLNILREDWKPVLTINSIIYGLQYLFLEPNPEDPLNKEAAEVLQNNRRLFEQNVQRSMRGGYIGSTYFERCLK
Target sequence (Q13564 whole entry, looked up): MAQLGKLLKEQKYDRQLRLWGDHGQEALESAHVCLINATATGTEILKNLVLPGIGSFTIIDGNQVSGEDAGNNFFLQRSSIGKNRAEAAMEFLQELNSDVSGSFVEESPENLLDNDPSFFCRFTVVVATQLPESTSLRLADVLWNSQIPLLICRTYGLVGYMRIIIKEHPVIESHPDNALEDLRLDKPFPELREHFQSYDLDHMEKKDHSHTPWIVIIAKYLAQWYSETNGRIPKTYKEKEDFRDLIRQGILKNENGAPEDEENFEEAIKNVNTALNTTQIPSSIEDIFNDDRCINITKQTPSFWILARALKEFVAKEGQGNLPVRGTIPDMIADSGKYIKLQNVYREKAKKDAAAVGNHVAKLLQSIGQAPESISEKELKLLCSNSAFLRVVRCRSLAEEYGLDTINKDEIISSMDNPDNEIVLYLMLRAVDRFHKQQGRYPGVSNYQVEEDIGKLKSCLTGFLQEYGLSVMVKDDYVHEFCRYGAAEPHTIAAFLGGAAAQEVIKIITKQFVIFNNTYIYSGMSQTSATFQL
A number is an active result; 0 = inactive; - = no result shown.

SMILES	DAGLB inhibitor	NadD inh	HGIII-sPLA2 inh	ARNT-TACC3 inh	Neddyl block
O=[N+]([O-])c1ccc(O)c(/C=N/Nc2ccc(Cl)nn2)c1	0	0	0	58	0
S=C(NCc1ccccc1)N1CCCCC1	0	0	0	-	0
CCOC(=O)N1CCN(S(=O)(=O)c2ccc(C(=O)NNc3nc4cc(C)cc(C)c4s3)cc2)CC1	0	39	-	0	0
C[C@H]1CN([C@@H](C)CO)C(=O)c2cc(NS(=O)(=O)c3ccc(Cl)cc3)ccc2O[C@H]1CN(C)CC1CCCCC1	-	-	-	0	-
CN(C)CC(=O)N[C@@H]1CC[C@@H](CCNC(=O)Nc2ccc(C(F)(F)F)cc2)O[C@@H]1CO	-	-	-	0	-
Cc1cc(-c2ccccc2)[nH]c(=O)c1C#N	0	0	0	0	49.6
C[C@H]1CN([C@@H](C)CO)C(=O)Cc2cc(NC(=O)Cc3ccccc3)ccc2O[C@H]1CN(C)Cc1ccc(Cl)c(Cl)c1	-	-	-	0	-
Cc1ccccc1-n1nc2c(c1NC(=O)c1ccc(Br)o1)CSC2	0	50	-	0	0
COCc1cc(C)nc2sc(C(=O)Nc3ccccc3Br)c(N)c12	0	0	0	0	-
COc1ccc(S(=O)(=O)N(C)C[C@H]2OCCCC[C@H](C)Oc3ccc(NC(=O)c4ccccc4)cc3C(=O)N([C@H](C)CO)C[C@H]2C)cc1	-	-	-	0	-
CCOC(=O)N1CCN(C(=O)c2cc3c(=O)n4cccc(C)c4nc3s2)CC1	0	0	0	0	-
C(=N\Nc1nn[nH]n1)/c1ccccc1	0	0	0	0	0
Oc1ccc(N=Nc2ccccc2-c2nn[nH]n2)c(O)c1	0	0	0	67	0
COc1cccc(OC)c1-c1nn2c(-c3cc(-c4ccccc4)n[nH]3)nnc2s1	0	52	0	0	0
O=C(N/N=C\c1cccc([N+](=O)[O-])c1O)C1COc2ccccc2O1 (configuration not stated)	0	0	0	63	0
CC(C)C#Cc1cnc2c(c1)C(=O)N([C@@H](C)CO)C[C@H](C)[C@H](CN(C)C(=O)Nc1ccc(F)cc1)O2	-	-	-	0	-
O=C(O)c1cccc(-c2ccc(/C=C3/SC(=Nc4ccccc4)N(Cc4cccnc4)C3=O)o2)c1	0	32	0	0	0
Cc1cc(NC(=O)COC(=O)c2nccnc2N)n(-c2ccccc2)n1	0	0	0	-	67.7
O=C(N/N=C\c1ccccn1)c1ccccc1O	0	0	0	59	0
O=C(Nc1nnc(-c2ccccn2)o1)c1cccc(Cl)c1	0	0	0	52	0
COC(=O)c1sc(-c2ccccc2)cc1NC(=O)c1ccc(F)cc1	0	0	0	0	-
CC1(C)C(O)=C(c2nc3ccccc3[nH]2)C(=N)N1c1ccccc1	0	0	0	-	41
Cc1cc(C)c2nc(-c3ccccn3)cc(C(=O)Nc3ccc(S(=O)(=O)Nc4cc(C)on4)cc3)c2c1	0	61	0	0	0
COc1cc(CNCc2ccccn2)ccc1OCC(=O)NC1CCCCC1	0	0	0	47	0
O=C(NCCO)c1ccc2nc(-c3ccco3)c(-c3ccco3)nc2c1	0	0	0	0	0
SMILES	DAGLB inhibitor	NadD inh	HGIII-sPLA2 inh	ARNT-TACC3 inh	Neddyl block
Cc1cccc(N2C(S)=C(C#N)C(=O)NC2c2ccco2)c1 (configuration not stated)	0	0	0	0	0
COc1ccc(C(C(=O)NCc2ccccc2)N(C(=O)c2snc(C(N)=O)c2N)c2ccccc2OC)cc1OC (configuration not stated)	0	0	0	0	53
Oc1c(CNc2ccccc2)cc(COCc2ccccc2)c2cccnc12	0	0	0	57	0
Oc1ccccc1/C=N/Nc1nn[nH]n1	0	0	0	72	0
CC1Cc2ccccc2N1c1ncnc2nc[nH]c12 (configuration not stated)	0	0	-	0	66
C[C@H]1CN([C@@H](C)CO)C(=O)c2cc(-c3ccncc3)cnc2O[C@H]1CN(C)C(=O)NC1CCCC1	-	-	-	0	-
CCOc1cccc(=O)c2c(C)oc(C)c12	0	0	0	0	0
CCOC(=O)c1oc2ccccc2c1NC(=O)c1ccc2c(c1)OCO2	0	0	0	0	0
COc1ccc(NC(=O)N[C@@H]2CC[C@@H](CCn3cc(-c4ccccn4)nn3)O[C@H]2CO)cc1	-	-	-	61	-
COCC(=O)Nc1ccc2c(c1)OC[C@H](C)N(Cc1cccc(F)c1)C[C@H](C)[C@H](OC)CN(C)C2=O	-	-	-	0	-
CC1CCCN(S(=O)(=O)c2ccc(C(=O)Nc3ccccc3-c3nc4ccccc4[nH]3)cc2)C1 (configuration not stated)	0	0	0	0	0
COc1ccc2c(c1)c(=O)oc1cc(OCC(=O)N3CCc4ccccc4C3)ccc12	0	33	0	0	0
O=C(N/N=C/c1ccccn1)c1ccco1	0	0	0	45	0
CCOc1c(Cl)cc(CNCc2ccccn2)cc1OC	0	0	0	49	0
Cc1cc(-c2csc(NCc3ccccc3)n2)c(C)n1C	0	42	-	0	0
CC(C)S(=O)(=O)C1=NSC2=NC(=O)/C(=C\c3ccc(-c4ccccc4)o3)C(=N)N21	0	0	0	0	41
COc1ccccc1/C=c1\sc2nc(-c3ccccc3OC)nn2c1=O	0	0	0	0	0
O=C(C[C@H]1C=C[C@H](NC(=O)Nc2ccc(F)cc2)[C@@H](CO)O1)NCc1cccc(F)c1	-	-	-	0	-
O=C(N/N=C(\Cc1ncc[nH]1)c1ccccc1)c1ccncc1	0	0	0	64	0
O=C(O)C1Cc2ccccc2CN1S(=O)(=O)/C=C/c1ccccc1 (configuration not stated)	0	0	0	46	0
CO[C@H]1CN(C)C(=O)c2cc(NC(=O)c3ccc(F)cc3)ccc2OC[C@H](C)NC[C@@H]1C	-	-	-	0	-
O=C(CN1CC(c2ccccc2)CC1=O)N/N=C/c1cc(Br)ccc1O (configuration not stated)	0	0	0	48	-
CC1(C)C(/C=C/C=C/C=C/C=C2\N(CCCCS(=O)(=O)O)c3ccc4ccccc4c3C2(C)C)=[N+](CCCCS(=O)(=O)[O-])c2ccc3ccccc3c21	0	67	-	65	0
O=C(NCCc1ccccc1)[C@H]1N[C@H]2c3ccc(-c4ccccc4)c(=O)n3C[C@H]2[C@@H]1CO	-	-	-	0	-
COc1ccc(/C=C(\NC(=O)c2ccc(C)cc2)C(=O)NCCCn2ccnc2)cc1OC	0	0	0	54	0
COc1ccc(CN(C)C[C@@H]2OCCCC[C@@H](C)Oc3ccc(NC(=O)Nc4ccccc4)cc3C(=O)N([C@@H](C)CO)C[C@H]2C)cc1	-	-	-	0	-
O=C1NN(c2ccccc2)C(=O)/C1=C/c1ccc(Sc2ccc(Cl)cc2)o1	0	52	0	0	0
CCNC(=S)NNC(=O)c1nn(C)c(C)c1Cl	0	0	0	0	0
NC(=S)n1[nH]c(-c2ccc([N+](=O)[O-])cc2)c(N=Nc2ccccc2[N+](=O)[O-])c1=O	0	64	0	0	0
